# Source: PubChem
# HTR5A inv ctr: counter-screen for OPRM1-OPRD1 inverse agonists: human HTR5A inverse agonism | P47898 | HTR5A cell line, luminescence | inhibition, % at 9.3 µM | hit rate 0.083% among 340,000; in the data active = inhibition mostly above about 23%, no sharp cut-off; inactive = mostly below about 18%;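 note: 0% = cells with DMSO and 100% = no-cell wells with DMSO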
# MIN6 prolif-1: MIN6 beta-cell proliferation induction. hit rate 0.29% among 330,000. AID 2380. proliferation, % at 10 µM. MIN6 cells proliferation, ATPlite luminescence, 48 h; cells starved in 0.2% serum; 100% = growth in 10% serum;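 active = compounds whose signal lies at least 3.5 SD above the mean of all wells on their plate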;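 note: 0% = DMSO-treated cells in low-serum medium and 100% = 10% serum control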
# p-CIP stab down: lowers stability of the mouse p/CIP coactivator protein; AID 1984; Q05BA5; F442A p/CIP-EGFP cells, EGFP fluorescence, 16 h; hit rate 0.01% among 290,000; decrease of EGFP signal, % at 10 µM;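 active = EGFP signal decrease of at least 30% at 10 µM or well 3 SD below plate mean, unless failing retest; inactive = the rest, including hits failing retest or dose response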
# Target sequence (Q05BA5 1-1403): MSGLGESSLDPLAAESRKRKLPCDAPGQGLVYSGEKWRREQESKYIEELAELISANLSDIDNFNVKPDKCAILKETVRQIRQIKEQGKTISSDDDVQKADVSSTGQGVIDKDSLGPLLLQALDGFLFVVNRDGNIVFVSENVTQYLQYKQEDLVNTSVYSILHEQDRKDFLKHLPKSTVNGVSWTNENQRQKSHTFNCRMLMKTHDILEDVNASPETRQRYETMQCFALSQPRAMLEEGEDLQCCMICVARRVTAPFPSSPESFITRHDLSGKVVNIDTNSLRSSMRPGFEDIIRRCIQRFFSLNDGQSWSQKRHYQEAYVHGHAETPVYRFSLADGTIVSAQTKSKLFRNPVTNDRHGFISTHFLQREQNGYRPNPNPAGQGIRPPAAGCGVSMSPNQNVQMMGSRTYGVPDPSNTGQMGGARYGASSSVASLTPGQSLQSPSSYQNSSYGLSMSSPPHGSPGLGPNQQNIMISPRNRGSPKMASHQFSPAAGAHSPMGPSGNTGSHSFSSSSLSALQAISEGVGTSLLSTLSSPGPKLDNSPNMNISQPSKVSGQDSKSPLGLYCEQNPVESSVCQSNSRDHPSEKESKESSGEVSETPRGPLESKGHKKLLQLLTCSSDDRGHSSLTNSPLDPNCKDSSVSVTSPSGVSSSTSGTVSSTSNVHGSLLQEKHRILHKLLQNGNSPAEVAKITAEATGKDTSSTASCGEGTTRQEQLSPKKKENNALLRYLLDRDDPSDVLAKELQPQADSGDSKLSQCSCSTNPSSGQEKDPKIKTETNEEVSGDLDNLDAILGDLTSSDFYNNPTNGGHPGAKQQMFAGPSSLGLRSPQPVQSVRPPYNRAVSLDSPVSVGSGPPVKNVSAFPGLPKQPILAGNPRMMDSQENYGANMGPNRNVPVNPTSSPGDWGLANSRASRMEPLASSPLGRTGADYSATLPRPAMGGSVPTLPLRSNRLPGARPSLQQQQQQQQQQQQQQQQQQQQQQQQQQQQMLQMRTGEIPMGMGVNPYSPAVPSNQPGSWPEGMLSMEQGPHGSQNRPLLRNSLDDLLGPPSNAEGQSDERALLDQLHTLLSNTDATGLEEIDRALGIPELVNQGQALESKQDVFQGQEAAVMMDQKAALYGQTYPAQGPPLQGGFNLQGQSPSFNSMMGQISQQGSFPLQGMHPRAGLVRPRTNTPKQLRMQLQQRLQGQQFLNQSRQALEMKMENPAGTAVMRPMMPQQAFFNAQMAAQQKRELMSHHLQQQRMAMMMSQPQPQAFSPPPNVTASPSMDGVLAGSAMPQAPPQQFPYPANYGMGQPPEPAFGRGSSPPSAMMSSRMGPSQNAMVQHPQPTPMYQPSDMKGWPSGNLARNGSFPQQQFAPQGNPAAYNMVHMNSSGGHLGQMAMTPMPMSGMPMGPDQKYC
# HTR5A ag ctr: counter-screen for OPRM1-OPRD1 agonists: human HTR5A agonism | P47898 | HTR5A agonist assay, luminescence, cell-based | activation, % at 9.3 µM | hit rate 0.61% among 340,000 | AID 504692; in the data active = activation mostly above about 9.5%, no sharp cut-off; inactive = mostly below about 7.6%;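 note: 0% = cells with vehicle only and 100% = reference agonist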
# MOR-DOR ag: agonists of human mu-delta opioid receptor heterodimerization. cells, OPRM1-OPRD1 heterodimerization, luminescence. activation, % at 9.3 µM. hit rate 0.3% among 340,000. AID 504326;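 note: 0% = vehicle-treated cells and 100% = reference agonist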
# OPRM1-OPRD1 inv: inverse agonists of human mu-delta opioid receptor heterodimerization | cell-based MOR-DOR heterodimer luminescence, inverse agonism | hit rate 0.21% among 340,000 | inhibition, % at 9.3 µM; in the data active = inhibition above about 22%, passing the limit was not always enough;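 note: 0% = cells with DMSO and 100% = wells without cells with DMSO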
# MIN6 prolif-2: confirmation of inducers of beta-cell replication in MIN6 cells; shares compounds with MIN6 prolif-1; MIN6 beta-cell proliferation, ATPlite luminescence, 48 h; cells kept in 0.2% serum; scaled between 0.2% and 10% serum; proliferation increase, % at 50 µM; 920 tested, under 10 active; AID 463095;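 active = proliferation increase above 40% at any of the four tested concentrations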
# MOR-DOR ag conf: confirmation of human OPRM1-OPRD1 heterodimerization agonists | activation, % at 9.3 µM | AID 504904 | shares compounds with MOR-DOR ag | hit rate 45% among 830 | cells, MOR-DOR heterodimerization, luminescence complementation;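 note: 0% = vehicle-treated cells and 100% = reference agonist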
# HTR5A ag ctr2: counter-screen for OPRM1-OPRD1 agonists: human HTR5A agonism; shares compounds with MOR-DOR ag; HTR5A agonist counterscreen, cell luminescence; activation, % at 9.3 µM; hit rate 8% among 830; AID 504905; in the data active = activation above about 17%;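 note: 0% = vehicle-treated cells and 100% = reference agonist response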
# OPRM1-D1 inv cf: OPRM1-OPRD1 heterodimer inverse agonism, confirmation | hit rate 20% among 580 | AID 504900 | inhibition, % at 9.3 µM | shares compounds with OPRM1-OPRD1 inv | cells expressing OPRM1/OPRD1 heterodimer, luminescence; in the data active = inhibition above about 32%;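 note: 0% = cells with DMSO and 100% = wells lacking cells with DMSO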
# HTR5A inv count: inverse agonist of human HTR5A in OPRM1-OPRD1 counter-screen. inhibition, % at 9.3 µM. HTR5A-expressing cells, luminescence, inverse agonism. shares compounds with OPRM1-OPRD1 inv. AID 504914. 580 tested, under 10 active; call rule not given here;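 note: 0% = cells with DMSO and 100% = no-cell wells with DMSO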
# * marks the source's active call; other numbers are inactive results; · = no result shown. This is a sample that favours compounds with a hit; in the whole collection about 1.4% have one here. Cut-off read from the data, not from the text of the source, unless noted: active = activation above about 18%; inactive = the rest.
SMILES,HTR5A inv ctr,MIN6 prolif-1,p-CIP stab down,HTR5A ag ctr,MOR-DOR ag,OPRM1-OPRD1 inv,MIN6 prolif-2,others
COc1cc(CC(=O)NCCCc2ccccc2)cc(OC)c1OC,-5,6.0*,-19,0,0,1,-2,
Cc1cc(C(=O)N2CCN(S(=O)(=O)c3ccc(F)c(Cl)c3)CC2)c(C)o1,-5,-1,·,2,-2,6,·,
CCOC(=O)c1c(S(=O)(=O)NCC(=O)Nc2ccc(OC)cc2)c(C)n(C)c1C,13,13*,0,-3,-3,14,-2,
O=C(O)c1cccc2c1C(=O)c1ccccc1-2,0,1,-2,0,-3,13,·,
COC(=O)Cc1c(O)ccn(CCc2ccc(OC)c(OC)c2)c1=O,16,7.2*,3,0,-2,9,1,
Cc1ccc(NC(=O)Nc2sc(=S)n(C)c2C)cc1,8,-1,-4,8,-2,11,·,
CC(=O)N1c2ccc(S(=O)(=O)N3CCCC3)cc2CC1C(=O)NC(C)C (stereo unspecified),4,13*,-5,-1,-3,15,1,
CCOC(=O)C1CCN(C(=O)CCC2CCCC2)CC1,-15,6.1*,0,5,-2,8,0,
O=C(Nc1ccc(F)cc1)c1ccccc1NS(=O)(=O)N1CCCC1,-3,8.5*,-8,1,0,0,-6,
CCCCN1C2=C(C(=O)CC(C)(C)C2)C(c2ccccc2)C2=C1c1ccccc1C2=O (stereo unspecified),-6,8.2*,1,3,0,1,-1,
O=C(c1cc([N+](=O)[O-])ccc1N1CCOCC1)N1CCN(S(=O)(=O)c2ccc(F)cc2)CC1,9,11*,·,-4,-3,15,0,
Cc1cccc2c1NC(=O)C2(O)N1CCCC(C)C1 (stereo unspecified),-13,0,-8,-1,-2,9,·,
C=C[C@@]1(C)CC(=O)[C@]2(O)[C@@]3(C)[C@@H](O)CCC(C)(C)[C@@H]3[C@H](O)[C@H](OC(C)=O)[C@@]2(C)O1,-1,17*,·,7,3,-14,6,
CC(C)c1ccc(S(=O)(=O)N2CCN(C(=O)c3cc([N+](=O)[O-])ccc3N3CCOCC3)CC2)cc1,21,0,-6,0,-2,9,·,
CC1CCCN(C(=O)Cn2nnc(-c3ccc([N+](=O)[O-])cc3)n2)C1 (stereo unspecified),-6,-1,-2,2,1,-5,·,
CCOn1c(=O)c(-c2cc3ccccc3o2)[n+]([O-])c2ccccc21,-20,6.8*,-16,8,-1,4,0,
O=C(CN1C(=O)NC2(CCCCCCC2)C1=O)N1CCc2ccccc2C1,-3,1,-6,1,0,-3,·,
O=[N+]([O-])c1ccc(N2CCCC2)cc1NC1CC1,8,11*,10,5,-2,11,-2,
Cc1ccc(-c2cc(C(F)F)n3ncc(C(=O)N4CCCc5ccccc54)c3n2)cc1,-24,7.8*,4,7,-2,10,-2,
CN(C(=O)c1cccc(NC(=O)Cc2ccc(NC(=O)C3CCN(C(=O)c4ccccc4)CC3)cc2)c1)C1CCCC1,-2,·,·,0,1,-3,·,
CCOC(=O)C1CCN(C(=O)c2ccc(C)o2)CC1,-8,9.3*,·,2,-4,18,5,
S=C1NCCc2ccccc2C1c1ccccc1Cl (stereo unspecified),-27,5.3*,2,-2,-9,44*,-6,OPRM1-D1 inv cf=5;HTR5A inv count=10
COC(=O)c1ccccc1NC(=O)CSc1ccc(C)cc1,9,7.3*,5,-2,3,-16,-6,
COC(=O)[C@]12C(=O)NC[C@H](CN1c1ccc(Cl)c(C)c1)N2C,-27,1,·,10,0,-1,·,
COc1ccc(CNC(=S)Nc2ccc(S(N)(=O)=O)cc2)cc1,-10,-3,-3,7,0,2,·,
SMILES,HTR5A inv ctr,MIN6 prolif-1,p-CIP stab down,HTR5A ag ctr,MOR-DOR ag,OPRM1-OPRD1 inv,MIN6 prolif-2,others
Cc1[nH]c(C)c(S(=O)(=O)N2CCN(c3ccccc3F)CC2)c1C(=O)N1CCCC1,7,-2,0,3,-1,6,·,
COc1cc(NC(=O)CN(c2ccc(C)cc2)S(=O)(=O)c2c(C)n[nH]c2C)cc(OC)c1,8,0.0*,2,-3,-2,10,-6,
CC(=O)Nc1ccc(C(=O)COC(=O)C2CC2C)c(F)c1 (stereo unspecified),-25,3,·,8,-5,22,·,
Cc1nc(-c2ccccc2)cc(=O)[nH]1,0,0,-4,2,-2,14,·,
CC(C)C[C@@H](CNC(=O)OC(C)(C)C)NC(=O)c1nc[nH]c1C(=O)N[C@@H](CC(C)C)C(=O)CNC[C@H](CC(C)C)NC(=O)c1nc[nH]c1C(=O)N[C@@H](Cc1c[nH]c2ccccc12)C(=O)OC(C)(C)C,13,-5,·,12,-3,16,·,
Cc1ccc(C2=CC(c3ccccc3)n3ncnc3N2)cc1 (stereo unspecified),-8,12*,·,5,0,-1,-6,
S=c1[nH]nc(-c2ccc3ccccc3n2)n1Cc1ccccc1,-7,8.6*,3,-1,4,-27,2,
COc1ccc(-c2csc(NC(=O)CCN3C(=O)C4CC=CCC4C3=O)n2)cc1OC (stereo unspecified),5,13*,·,-2,-1,5,-4,
CCN(CC)CCNc1oc(-c2ccccc2)nc1S(=O)(=O)c1ccccc1,-4,-2,·,1,-3,13,·,
NC(=O)c1sc(-c2ccsc2)cc1NS(=O)(=O)c1ccc(C(F)(F)F)cc1,·,-6,-2,·,·,·,·,
COc1cc(C2C(C#N)=C(N)N(c3sc4c(c3C#N)CCCC4)C3=C2C(=O)CC(C)(C)C3)cc(OC)c1OC (stereo unspecified),-2,-3,-8,0,58*,-360,·,MOR-DOR ag conf=45*;HTR5A ag ctr2=4
O=C(OCc1c(-c2ccccc2)ncc2ccccc12)c1ccccc1C(F)(F)F,-8,-6,·,3,1,-4,·,
Cc1cccc(OC(=O)c2cccnc2)c1,-16,-1,-4,-4,-2,12,·,
Cc1nc(N)c(CC(Br)CBr)c(Cl)n1 (stereo unspecified),2,8.0*,-1,-3,-3,16,2,
C=CCOc1ccc(-c2nc3c(c(=O)[nH]c(=O)n3CCC)n2CCCC)cc1,4,0.0*,-22,0,2,-16,3,
CCc1ccc(S(=O)(=O)Nc2ccc(Cl)cn2)cc1,-8,4.9*,-12,2,-3,14,4,
COC(=O)C1=C(O)/C(=C\c2ccc(CNC(=O)C(=O)Nc3ccc(C)cc3)o2)N=C1C,13,-3,1,-6,0,-1,·,
CCC(C)NS(=O)(=O)c1ccc(NC(=O)c2cccs2)cc1 (stereo unspecified),1,-2,-3,0,-3,13,·,
